Results from PMC5700166.

Key:
Assay in all cases: protein-binding microarray (PBM); PBM: ~300 nM protein, 6 mM HEPES pH 7.8, 80 mM KCl, 0.5 mM EDTA, 0.5 mM EGTA, 6% glycerol, 35 ng/ul poly-dIdC, 1% milk, 1 h, room temperature; Ap Aiptasia and Nv Nematostella (sea anemones) / Co Capsaspora / Aq Amphimedon (sponge) / Dm Drosophila / Hu human; RHD is the Rel homology domain; high values mean tight binding
Conditions in all cases: dsDNA, one strand shown
[1] = target: T1, GST-Ap-NF-kB RHD (Exaiptasia pallida (Aiptasia), UniProt A0A913YAJ5 2-422)
T1 sequence: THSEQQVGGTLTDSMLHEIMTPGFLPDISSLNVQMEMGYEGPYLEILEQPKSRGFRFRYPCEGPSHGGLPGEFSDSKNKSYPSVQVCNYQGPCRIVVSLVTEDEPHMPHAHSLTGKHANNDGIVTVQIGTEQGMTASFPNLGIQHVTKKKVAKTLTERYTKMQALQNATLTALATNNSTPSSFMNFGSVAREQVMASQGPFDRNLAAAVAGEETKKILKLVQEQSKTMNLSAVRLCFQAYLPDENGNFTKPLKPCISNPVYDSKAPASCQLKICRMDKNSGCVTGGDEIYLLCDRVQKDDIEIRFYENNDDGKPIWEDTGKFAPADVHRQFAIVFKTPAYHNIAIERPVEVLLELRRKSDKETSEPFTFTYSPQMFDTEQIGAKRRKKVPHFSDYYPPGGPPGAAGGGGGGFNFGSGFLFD

[2] = target: T2, GST-Nv-NF-kB (Cys allele) (Nematostella vectensis, UniProt E5G601 2-411)
T2 sequence: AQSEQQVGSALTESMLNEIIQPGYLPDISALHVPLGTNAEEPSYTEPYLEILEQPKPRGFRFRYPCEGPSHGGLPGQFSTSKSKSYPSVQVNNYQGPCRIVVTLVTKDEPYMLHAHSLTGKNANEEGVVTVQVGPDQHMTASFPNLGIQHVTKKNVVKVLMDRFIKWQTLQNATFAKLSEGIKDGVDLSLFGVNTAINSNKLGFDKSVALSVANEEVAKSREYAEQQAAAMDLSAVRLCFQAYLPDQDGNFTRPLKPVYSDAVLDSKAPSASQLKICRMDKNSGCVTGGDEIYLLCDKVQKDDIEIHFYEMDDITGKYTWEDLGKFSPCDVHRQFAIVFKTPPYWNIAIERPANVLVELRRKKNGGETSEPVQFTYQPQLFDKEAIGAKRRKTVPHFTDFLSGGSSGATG

[3] = target: T3, GST-Co-NF-kB (Capsaspora owczarzaki, UniProt F1ARL5 200-546)
T3 sequence: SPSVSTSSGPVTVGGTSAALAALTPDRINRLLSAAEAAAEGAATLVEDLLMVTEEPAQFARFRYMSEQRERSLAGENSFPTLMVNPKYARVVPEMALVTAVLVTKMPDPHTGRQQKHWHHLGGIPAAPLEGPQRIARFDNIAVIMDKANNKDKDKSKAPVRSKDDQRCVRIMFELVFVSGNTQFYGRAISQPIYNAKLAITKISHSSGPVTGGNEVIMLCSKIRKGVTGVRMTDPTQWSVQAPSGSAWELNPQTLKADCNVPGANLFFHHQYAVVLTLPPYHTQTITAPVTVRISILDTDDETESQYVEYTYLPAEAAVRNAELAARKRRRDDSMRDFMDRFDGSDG

[4] = target: T4, GST-Dm-Relish (Drosophila melanogaster, UniProt Q94527 99-473)
T4 sequence: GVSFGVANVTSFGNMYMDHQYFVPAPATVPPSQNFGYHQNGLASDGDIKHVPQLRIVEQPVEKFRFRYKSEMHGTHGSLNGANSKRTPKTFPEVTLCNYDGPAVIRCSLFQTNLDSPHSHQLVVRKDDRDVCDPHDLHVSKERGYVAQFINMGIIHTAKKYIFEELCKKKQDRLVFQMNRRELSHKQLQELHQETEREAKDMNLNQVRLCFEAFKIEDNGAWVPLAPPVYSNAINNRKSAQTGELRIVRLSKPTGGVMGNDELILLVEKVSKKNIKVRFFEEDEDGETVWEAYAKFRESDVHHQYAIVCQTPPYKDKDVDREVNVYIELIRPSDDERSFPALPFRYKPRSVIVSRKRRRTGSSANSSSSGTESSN

[5] = target: T5, GST-Aq-NF-kB (Amphimedon queenslandica, UniProt A9Y5G7 2-389)
T5 sequence: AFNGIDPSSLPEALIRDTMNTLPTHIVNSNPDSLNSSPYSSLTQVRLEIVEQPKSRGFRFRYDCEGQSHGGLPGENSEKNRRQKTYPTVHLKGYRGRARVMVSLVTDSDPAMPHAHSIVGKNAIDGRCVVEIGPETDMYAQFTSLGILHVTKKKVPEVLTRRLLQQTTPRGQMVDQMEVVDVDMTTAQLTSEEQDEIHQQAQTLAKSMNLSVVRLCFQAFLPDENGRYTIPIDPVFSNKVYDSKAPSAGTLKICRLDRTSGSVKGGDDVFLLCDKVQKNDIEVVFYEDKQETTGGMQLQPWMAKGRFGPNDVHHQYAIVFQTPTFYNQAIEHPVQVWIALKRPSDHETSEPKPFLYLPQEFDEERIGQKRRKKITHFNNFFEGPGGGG

[6] = target: GST-Hu-p50 (Homo sapiens, UniProt P19838 7-356)
GST-Hu-p50, sequence (P19838 7-356): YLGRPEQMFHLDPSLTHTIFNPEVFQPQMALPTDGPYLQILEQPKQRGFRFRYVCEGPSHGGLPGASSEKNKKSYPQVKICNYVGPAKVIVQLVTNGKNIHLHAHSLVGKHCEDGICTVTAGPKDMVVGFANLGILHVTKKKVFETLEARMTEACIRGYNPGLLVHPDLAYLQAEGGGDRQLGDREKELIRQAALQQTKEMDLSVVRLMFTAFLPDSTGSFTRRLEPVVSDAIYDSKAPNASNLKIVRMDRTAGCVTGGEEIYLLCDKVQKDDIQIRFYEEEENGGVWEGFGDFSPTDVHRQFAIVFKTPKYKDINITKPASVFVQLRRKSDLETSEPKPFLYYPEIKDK

| Sequence | binding signal [1] [z-score] | binding signal [2] [z-score] | binding signal [3] [z-score] | binding signal [4] [z-score] | binding signal [5] [z-score] | binding signal [6] [z-score] |
| --- | --- | --- | --- | --- | --- | --- |
| CCGATTAACATCAAAAAGCCCCGTGATGTTAATCGGGTCTTGATTCGCTTGACGCTGCTG | 6.52 | 8.2 | 1.43 | 8.47 | 7.21 | 6.06 |
| CCGATTAACATCAGGGGGAACACTGATGTTAATCGGGTCTTGATTCGCTTGACGCTGCTG | 6.57 | 5.66 | 8.64 | 6.58 | 5.54 | 5.28 |
| CCGATTAACATCAGAAGTCCCCCTGATGTTAATCGGGTCTTGATTCGCTTGACGCTGCTG | 7.95 | 7.32 | 5.95 | 7.74 | 6.54 | 6.36 |
| CCGATTAACATCAAGGAGTCCCCTGATGTTAATCGGGTCTTGATTCGCTTGACGCTGCTG | 7.69 | 5.61 | 3.12 | 8.59 | 5.54 | 5.86 |
| CCGATTAACATCAGGAGTGCCCCTGATGTTAATCGGGTCTTGATTCGCTTGACGCTGCTG | 2.63 | 2.03 | 1.41 | 2.25 | 5 | 2.25 |
| CCGATTAACATCAAGGAACCCCCTGATGTTAATCGGGTCTTGATTCGCTTGACGCTGCTG | 8.43 | 5.99 | 2.03 | 10.4 | 6.6 | 6.57 |
| CCGATTAACATCAGGGGGGATACTGATGTTAATCGGGTCTTGATTCGCTTGACGCTGCTG | 6.78 | 4.85 | 6.57 | 5.55 | 4.94 | 5.66 |
| CCGATTAACATCAGAACCCCCCCTGATGTTAATCGGGTCTTGATTCGCTTGACGCTGCTG | 7.14 | 4.85 | 4.1 | 7.49 | 5.36 | 5.28 |
| CCGATTAACATCAAAATCACCCCTGATGTTAATCGGGTCTTGATTCGCTTGACGCTGCTG | 4.66 | 2.97 | 5.02 | 5.22 | 3.41 | 4.39 |
| CCGATTAACATCATGTATGCCCCTGATGTTAATCGGGTCTTGATTCGCTTGACGCTGCTG | 1.68 | 1.71 | 1.24 | 1.12 | 2.51 | 1.27 |
| CCGATTAACATCACAACGACCCCTGATGTTAATCGGGTCTTGATTCGCTTGACGCTGCTG | 2.27 | 1.3 | 1.28 | 1.08 | 2.48 | 1.12 |
| CCGATTAACATCAGGGGGGTTACTGATGTTAATCGGGTCTTGATTCGCTTGACGCTGCTG | 7.07 | 4.42 | 4.24 | 8 | 5.46 | 5.29 |
| CCGATTAACATCACAGAGTCCCCTGATGTTAATCGGGTCTTGATTCGCTTGACGCTGCTG | 6.36 | 4.8 | 2.26 | 5.12 | 4.31 | 5.59 |
| CCGATTAACATCAGAAACCCCCATGATGTTAATCGGGTCTTGATTCGCTTGACGCTGCTG | 7.61 | 6.32 | 2.76 | 8.35 | 5.97 | 6.52 |
| CCGATTAACATCAGGGGGTGGAATGATGTTAATCGGGTCTTGATTCGCTTGACGCTGCTG | 3.47 | 3.19 | 4.5 | 2.66 | 3.65 | 4.42 |
| CCGATTAACATCAGGGAAATTAATGATGTTAATCGGGTCTTGATTCGCTTGACGCTGCTG | 3.37 | 5.52 | 4.18 | 2.54 | 4.81 | 4.27 |
| CCGATTAACATCAAGGGGGGTTATGATGTTAATCGGGTCTTGATTCGCTTGACGCTGCTG | 5.81 | 4.63 | 3.05 | 7.12 | 5.77 | 5.59 |
| CCGATTAACATCAAAAACCACCCTGATGTTAATCGGGTCTTGATTCGCTTGACGCTGCTG | 4.27 | 3.46 | 2.76 | 7.76 | 4.53 | 5.64 |
| CCGATTAACATCAGGAAAGCCCCTGATGTTAATCGGGTCTTGATTCGCTTGACGCTGCTG | 7.03 | 9.89 | 1.05 | 8.43 | 9.59 | 6.88 |
| CCGATTAACATCACCGAACCCCCTGATGTTAATCGGGTCTTGATTCGCTTGACGCTGCTG | 5.86 | 3.55 | 2.04 | 4.86 | 3.82 | 5.57 |
| CCGATTAACATCAGGGATGCCCCTGATGTTAATCGGGTCTTGATTCGCTTGACGCTGCTG | 6.96 | 8.09 | 1.84 | 9.08 | 8.39 | 5.89 |
| CCGATTAACATCACCAAACCCCCTGATGTTAATCGGGTCTTGATTCGCTTGACGCTGCTG | 6.25 | 4.31 | 2.03 | 5.55 | 4.31 | 6.3 |
| CCGATTAACATCAAATTTACCCCTGATGTTAATCGGGTCTTGATTCGCTTGACGCTGCTG | 3.29 | 3.57 | 8.25 | 3.85 | 4.53 | 4.09 |
